Results published in PubChem BioAssay (Tox21).
Records with an inconclusive call do not appear. Calls of active or inactive are those of the source. Unless noted, calls come from the whole dose curve; as a rule, active = well fitted curve in the direction sought with a large enough effect in the repeat runs; inconclusive = weak or mixed curves; inactive = no such curve, though single readings can be large; an effect the other way counts as inactive or inconclusive.

Tests used:
[1] = qHTS assay to identify small molecule antagonists of the thyroid receptor (TR) signaling pathway - cell viability counter screen (AID 743064); note: nearly all actives have a fitted effect of over 50% in size; note: potency is the fitted concentration of half-maximal effect
Procedure, shortened: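 Viability of T3-stimulated (1 nM final) GH3.TRE-Luc cells is measured by CellTiter-Fluor fluorescence after 23.5 h compound exposure at 37 °C plus 30 min reagent incubation.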

[2] = system: thyroid hormone receptor (rat, GH3 cells); assay: qHTS assay to identify small molecule agonists of the thyroid receptor (TR) signaling pathway (AID 743066; calls by dose curve)
[3] = qHTS assay to identify small molecule antagonists of the estrogen receptor alpha (ER-alpha) signaling pathway - cell viability counter screen (AID 743074; calls by dose curve;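 note: HEK293 cells carrying ER-alpha-UAS-bla reporter stimulated with 17beta-estradiol; nearly all actives have a fitted effect of over 45% in size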; note: potency is the fitted concentration of half-maximal effect)
[4] = target: Estrogen receptor (Homo sapiens) (UniProt P03372); assay: qHTS assay to identify small molecule agonists of the estrogen receptor alpha (ER-alpha) signaling pathway (AID 743075; calls by dose curve;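 note: HEK293 GripTite cells with ER-alpha and UAS-driven beta-lactamase reporter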; note: potency is the fitted concentration of half-maximal effect)
Sequence of Estrogen receptor (Homo sapiens) (P03372 whole entry, looked up): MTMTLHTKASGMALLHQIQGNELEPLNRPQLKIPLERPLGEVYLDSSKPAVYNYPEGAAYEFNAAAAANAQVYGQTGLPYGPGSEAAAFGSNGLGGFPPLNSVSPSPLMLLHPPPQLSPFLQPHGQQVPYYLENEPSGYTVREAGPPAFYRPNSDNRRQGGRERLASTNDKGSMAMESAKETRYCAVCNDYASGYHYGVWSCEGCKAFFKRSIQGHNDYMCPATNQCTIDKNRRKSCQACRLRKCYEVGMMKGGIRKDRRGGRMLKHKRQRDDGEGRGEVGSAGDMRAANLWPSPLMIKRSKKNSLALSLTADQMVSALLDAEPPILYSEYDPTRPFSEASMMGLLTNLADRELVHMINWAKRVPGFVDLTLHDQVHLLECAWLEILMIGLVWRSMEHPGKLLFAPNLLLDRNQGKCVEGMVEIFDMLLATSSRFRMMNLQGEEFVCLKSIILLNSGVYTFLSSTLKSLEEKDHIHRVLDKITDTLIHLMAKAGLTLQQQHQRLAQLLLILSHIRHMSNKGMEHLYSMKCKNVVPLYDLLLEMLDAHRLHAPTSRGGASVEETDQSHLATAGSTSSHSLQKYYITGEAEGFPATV

[5] = target: Estrogen receptor (Homo sapiens) (UniProt P03372); assay: qHTS assay to identify small molecule agonists of the estrogen receptor alpha (ER-alpha) signaling pathway using the BG1 cell line (AID 743079); conditions: BG1Luc4E2 cells, ERE-luciferase agonist, 22 h; activation: at 70.3 µM (top of the series); note: nearly all actives have a fitted effect of over 20% in size; note: potency is the fitted concentration of half-maximal effect
[6] = qHTS assay to identify small molecule antagonists of the estrogen receptor alpha (ER-alpha) signaling pathway using the BG1 cell line (AID 743080; calls by dose curve;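 note: BG1 cells stimulated with 17beta-estradiol alongside compound; nearly all actives have a fitted effect of over 25% in size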; note: potency is the fitted concentration of half-maximal effect)
Procedure, shortened: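 Luciferase inhibition measured with ONE-Glo after 30 min at RT in BG1Luc4E2 cells given test compounds and 17beta-estradiol for 21.5 h at 37 C; CellTiter-Fluor viability read in the same wells beforehand.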

[7] = qHTS assay to identify small molecule antagonists of the estrogen receptor alpha (ER-alpha) signaling pathway using the BG1 cell line - cell viability counter screen (AID 743081);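 note: compound given together with 17beta-estradiol as the ER stimulus; nearly all actives have a fitted effect of over 45% in size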
Aromatase (Homo sapiens) = Aromatase (Homo sapiens) (UniProt P11511); assay: qHTS assay to identify aromatase inhibitors (AID 743083); note: nearly all actives have a fitted effect of over 55% in size; note: potency is the fitted concentration of half-maximal effect
Sequence of Aromatase (Homo sapiens) (P11511 whole entry, looked up): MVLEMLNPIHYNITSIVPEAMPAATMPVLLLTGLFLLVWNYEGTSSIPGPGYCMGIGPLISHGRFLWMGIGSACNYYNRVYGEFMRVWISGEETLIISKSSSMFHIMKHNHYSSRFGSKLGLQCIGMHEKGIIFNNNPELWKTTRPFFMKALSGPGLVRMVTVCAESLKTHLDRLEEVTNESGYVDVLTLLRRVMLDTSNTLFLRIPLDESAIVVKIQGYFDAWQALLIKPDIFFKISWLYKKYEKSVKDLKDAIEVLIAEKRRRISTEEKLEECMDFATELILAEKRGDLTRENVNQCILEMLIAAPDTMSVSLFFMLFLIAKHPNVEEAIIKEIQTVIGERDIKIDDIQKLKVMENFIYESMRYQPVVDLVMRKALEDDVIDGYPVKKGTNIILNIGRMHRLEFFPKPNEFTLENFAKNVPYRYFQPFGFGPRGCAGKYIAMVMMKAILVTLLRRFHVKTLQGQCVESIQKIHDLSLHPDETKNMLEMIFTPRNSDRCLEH

[8] = target: Estrogen receptor (Homo sapiens) (UniProt P03372); assay: qHTS assay to identify small molecule antagonists of the estrogen receptor alpha (ER-alpha) signaling pathway (AID 743069; active = well fitted curve in the direction sought with a large enough effect in the signal ratio in the repeat runs, not every such curve was filed as active; the % refers to the signal ratio; note: potency is the fitted concentration of half-maximal effect)
Procedure, shortened: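 Reporter cells (ER-alpha-bla, HEK293 background) are conditioned overnight in stripped-serum medium (2% charcoal-stripped FBS). Compound and 17beta-estradiol exposure runs 18 hr at 37C, 5% CO2.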

[9] = qHTS assay to identify small molecule antagonists of the thyroid receptor (TR) signaling pathway (AID 743065); note: nearly all actives have a fitted effect of over 55% in size; note: potency is the fitted concentration of half-maximal effect
Procedure, shortened: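 GH3.TRE-Luc rat pituitary cells (two TREs driving luciferase) were dosed with compound, then stimulated with 1 nM T3 (final) for 23.5 h at 37 C. ONE-Glo luminescence was the read-out, with CellTiter-Fluor fluorescence as the cytotoxicity counter-screen.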

Measured: Potency

CCCCN1CCCC1C(=O)Nc1c(C)cc(C)cc1C (stereo not drawn)
not listed: [8] | [9]
inactive: all other assays above

CC(O)c1ccccc1 (stereo not drawn)
not listed: [9]
inactive: all other assays above

CC1(C)[C@H](C(=O)O)N2C(=O)C[C@H]2S1(=O)=O
not listed: [8] | [9]
inactive: all other assays above

CCC=CC#N
not listed: [6] | [9]
inactive: all other assays above

NC1[C@H]2CN(c3nc4c(cc3F)c(=O)c(C(=O)O)cn4-c3ccc(F)cc3F)C[C@@H]12 (stereo partly drawn)
inactive: [2] | [3] | [7]
active: [1] 26.6 µM | [6] 13.3 µM | Aromatase (Homo sapiens) 0.473 µM

C=CC(=O)[O-].C=CC(=O)[O-].[Zn+2]
not listed: [9]
inactive: all other assays above

CC1(C)S[C@@H]2[C@H](NC(=O)C(c3ccccc3)S(=O)(=O)O)C(=O)N2[C@H]1C(=O)O (stereo partly drawn)
not listed: [7] | [9]
inactive: all other assays above

COc1cc(Nc2c(C#N)cnc3cc(OCCCN4CCN(C)CC4)c(OC)cc23)c(Cl)cc1Cl
active: [1] 11.9 µM | [9] 9.44 µM | [3] 26.8 µM | Aromatase (Homo sapiens) 26.6 µM

COC(=O)CS
not listed: [2] | [6] | [9]
inactive: all other assays above

Brc1cc2ccccc2c2ccccc12
not listed: [1]
inactive: all other assays above

C=C1CCC2CC1C2(C)C (stereo not drawn)
not listed: [1]
inactive: all other assays above

CN1C(=O)N(c2ccccc2Br)Cc2cnc(Nc3ccc4c(c3)OCC(CO)O4)nc21 (stereo not drawn)
active: [9] 27.3 µM | [8] 2.75 µM [cytotoxic]
inactive: [2]

Oc1cccc(Nc2ccccc2)c1
inactive: [1] | [2] | Aromatase (Homo sapiens)
active: [4] 57.6 µM [activator] | [5] 25.4 µM

CCCC(=O)C(=O)O
not listed: [1]
inactive: all other assays above

Oc1c(I)cc(I)c2cccnc12
inactive: [1] | [4] | [5] | [7] | Aromatase (Homo sapiens)
active: [8] 6.01 µM [cytotoxic]

COc1ccccc1N1CCN(CC(O)COc2cccc3ccccc23)CC1 (stereo not drawn)
inactive: [2] | [3] | [7] | Aromatase (Homo sapiens)
active: [1] 26.6 µM
